Several values for one entry are separate records, joined by “and”; a condition that tells them apart may be missing. Equal entries are not always repeated. Records with an inconclusive call do not appear. The source holds several records for some structures; these can differ, active in one and inactive in another. Activity calls are given as the source filed them. Unless noted, calls follow the shape of the full dose curve.
How the values were obtained:
[1] = molecular target: Bile acid receptor (Homo sapiens) (UniProt Q96RI1); assay: qHTS assay for small molecule antagonists of farnesoid X receptor signaling (AID 588526); also: % is scaled to controls: 0 for no effect and ±100 for the full control effect
In short: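 Antagonist mode: titrated compounds tested against chenodeoxycholic acid stimulation (normalized to 50 uM CDCA and DMSO) in GeneBLAzer HEK293T cells for 16 h. Beta-lactamase read by CCF4 fluorescence; IC50 from Hill fits.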

[2] = molecular target: Bile acid receptor (Homo sapiens) (UniProt Q96RI1); assay: qHTS assay for small molecule agonists of farnesoid X receptor signaling (AID 588527); settings: HEK293T FXR-UAS-bla, beta-lactamase ratio, 16 h; stronger effect = higher value;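 also: series mostly up to about 77 µM; 0% = vehicle basal and 100% = reference agonist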
In short: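 FXR-UAS-bla HEK293T, 10% dialyzed FBS; cpds up to 92 uM titration, 16 h 37 C; CCF4 dye 2 h RT; fluorescence. Normalized to chenodeoxycholic acid 100 uM (100%) and DMSO (0%); Hill fit gives EC50, efficacy.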

[3] = molecular target: Glucocorticoid receptor (Homo sapiens) (UniProt P04150); assay: qHTS assay for small molecule agonists of glucocorticoid receptor signaling (AID 588532; active = well fitted curve in the direction sought with a large enough effect in the signal ratio, with a control signal flat; the % refers to the signal ratio;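 also: 100% = dexamethasone at 0.1 µM and 0% = DMSO only wells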); settings: HeLa MMTV-bla, beta-lactamase ratio, agonist, 18 h; stronger effect = higher value; percent of dexamethasone control, DMSO zero
In short: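 MMTV-bla HeLa beta-lactamase reporter cells in 1% charcoal/dextran FBS medium, compounds up to 92 uM for 18 h at 37 C, CCF4 readout; normalized to 0.1 uM dexamethasone (100%), EC50 and efficacy from Hill fits.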

[4] = molecular target: Peroxisome proliferator-activated receptor delta (Homo sapiens) (UniProt Q03181); assay: qHTS assay for small molecule agonists of peroxisome proliferator-activated receptor delta signaling (AID 588534);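 also: 0% = DMSO basal wells and 100% = positive control agonist at 10 µM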
In short: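 Titration series tested in agonist mode on beta-lactamase reporter cells; 18 hrs at 37 C after a 5 hr pre-incubation. Readout: CCF4 fluorescence, 2 hrs RT. Hill equation gives EC50 and maximal response.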

[5] = qHTS assay for small molecule antagonists of peroxisome proliferator-activated receptor delta signaling (AID 588535; active = well fitted inhibition curve with a large enough effect in the signal ratio, with a control signal flat, not every such curve was filed as active; the % refers to the signal ratio;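 as to max response: cells co-treated with a PPAR-delta agonist as stimulator during compound exposure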); settings: HEK293T PPARd-UAS-bla, beta-lactamase FRET ratio, 18 h; 460 nm channel
In short: (§1)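 Beta-lactamase reporter read-out (405 nm excitation, 460/530 nm emission) after CCF4 loading for 2 hrs at RT. HEK293T PPAR-delta-UAS-bla cells, 2% charcoal/dextran FBS, compounds for 18 hrs at 37 C. Hill fit gave IC50 and efficacy.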

[6] = molecular target: Peroxisome proliferator-activated receptor delta (Homo sapiens) (UniProt Q03181); assay: as above
In short: as §1

[7] = molecular target: Peroxisome proliferator-activated receptor gamma (Homo sapiens) (UniProt P37231); assay: qHTS assay for small molecule agonists of peroxisome proliferator-activated receptor gamma signaling (AID 588536; active = well fitted curve in the direction sought with a large enough effect in the signal ratio, with a control signal flat, not every such curve was filed as active; the % refers to the signal ratio;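 also: 0% = DMSO basal wells and 100% = rosiglitazone at 2 µM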)
In short: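 Compound treatment: 16 h, 37 C, HEK293 GeneBLAzer cells. Detection: CCF4, 2 h RT. Values: Hill-fit EC50, efficacy as % of 2 uM rosiglitazone.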

[8] = molecular target: Peroxisome proliferator-activated receptor gamma (Homo sapiens) (UniProt P37231); assay: qHTS assay for small molecule antagonists of peroxisome proliferator-activated receptor gamma signaling (AID 588537; active = well fitted inhibition curve with a large enough effect in the signal ratio, with a control signal flat, not every such curve was filed as active; the % refers to the signal ratio; also: potency is read from the fitted curve at half-maximal effect)
In short: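 Read-out: CCF4 fluorescence (ex 405, em 460/530 nm) after 2 h at RT. Cells were HEK293 carrying a UAS-bla reporter and treated 16 h at 37 C with compound plus rosiglitazone (50 nM final). Normalized to rosiglitazone and DMSO.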

[9] = molecular target: Vitamin D3 receptor (Homo sapiens) (UniProt P11473); assay: qHTS assay for small molecule antagonists of vitamin D receptor signaling (AID 588541);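 also: receptor activated by calcitriol during compound treatment; series mostly up to about 77 µM; % is scaled to controls: 0 for no effect and ±100 for the full control effect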
In short: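 VDR-UAS-bla HEK293T cells in 2% charcoal-stripped FBS were stimulated with 1-alpha,25-dihydroxyvitamin D3 (3 nM final) plus compound for 16 h at 37 C. The beta-lactamase CCF4 readout was normalized to 50 nM agonist and DMSO, and Hill fits gave IC50.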

[10] = qHTS assay for small molecule agonists of retinoid X receptor alpha signaling (AID 588544); settings: HEK293T RXRa-UAS-bla, beta-lactamase reporter, 18 h; 530 nm emission;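 as to activation: 0% = DMSO basal wells and 100% = reference agonist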
[11] = molecular target: Retinoic acid receptor RXR-alpha (Homo sapiens) (UniProt P19793); assay: as above
[12] = qHTS assay for small molecule antagonists of retinoid X receptor alpha signaling (AID 588546; active = well fitted inhibition curve with a large enough effect in the signal ratio, with a control signal flat, not every such curve was filed as active; the % refers to the signal ratio;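 also: cells stimulated with 9-cis-retinoic acid as agonist; % is scaled to controls: 0 for no effect and ±100 for the full control effect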); settings: HEK293T RXRa-UAS-bla, beta-lactamase ratio, antagonist mode; measured here: W530 green channel, cytotoxicity proxy
In short: (§2)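 Beta-lactamase reporter inhibition, read as CCF4 fluorescence ratio (ex 405, em 460/530 nm) after 2 h at RT. HEK293T UAS-bla cells, 2500/well, were stimulated with 9-cis-RA at 500 or 100 nM final alongside test compound for 18 h at 37 C.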

[13] = molecular target: Retinoic acid receptor RXR-alpha (Homo sapiens) (UniProt P19793); assay: as above; settings: HEK293T RXRa-UAS-bla, beta-lactamase ratio, antagonist mode
In short: as §2

[14] = molecular target: Voltage-gated inwardly rectifying potassium channel KCNH2 (Homo sapiens) (UniProt Q12809); assay: qHTS Assay for Small Molecule Inhibitors of the Human hERG Channel Activity (AID 588834; active = well fitted curve in the direction sought with a large enough effect; an effect the other way counts as inactive or inconclusive;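 also: U2OS cells transduced with hERG by BacMam; top concentration of the series differs between compounds; % is scaled to controls: 0 for no effect and ±100 for the full control effect; lower thallium flux fluorescence means stronger hERG block; nearly all actives have a fitted effect of over 50% in size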)
In short: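 Cells were infected with hERG-BacMam virus for 4 hrs at room temperature, grown overnight, then seeded at 2000/well. After dye loading and roughly 10 min compound treatment, thallium influx was triggered and fluorescence recorded.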

[15] = molecular target: Luciferin 4-monooxygenase (Photinus pyralis) (UniProt P08659); assay: Biochemical firefly luciferase enzyme assay for NPC (AID 624030; active = well fitted curve in the direction sought with a large enough effect; an effect the other way counts as inactive or inconclusive; also: nearly all actives have a fitted effect of over 70% in size; also: potency is read from the fitted curve at half-maximal effect)
In short: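 Purified P. pyralis luciferase at 10 nM in 50 mM Tris Acetate (final), luminescence read within 5 minutes of enzyme addition to compounds. Activity normalised to PTC124 versus DMSO; concentration-response curves classed by r2, magnitude and activity.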

[16] = molecular target: Glucocorticoid receptor (Homo sapiens) (UniProt P04150); assay: qHTS assay for small molecule antagonists of glucocorticoid receptor signaling (AID 588533; active = well fitted inhibition curve with a large enough effect in the signal ratio, with a control signal flat, not every such curve was filed as active; the % refers to the signal ratio; also: % is scaled to controls: 0 for no effect and ±100 for the full control effect)
In short: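 Antagonist-mode qHTS: compound titrations added to GRE-bla HeLa cells, then dexamethasone 2 nM final; 18 h, 37 C. CCF4 FRET fluorescence normalized to dexamethasone and DMSO; IC50 from Hill fit.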

[17] = molecular target: Thyroid hormone receptor beta (Homo sapiens) (UniProt P10828); assay: qHTS assay for small molecule agonists of thyroid hormone receptor beta signaling (AID 588545)
In short: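 Cells (2500/well) were seeded, incubated 4 hrs at 37 C, dosed with a compound series, incubated 18 hrs, loaded with CCF4 dye for 2 hrs at RT, then read for fluorescence. Data were scaled between DMSO (0%) and 10 nM T3 (100%).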

[18] = molecular target: Thyroid hormone receptor beta (Homo sapiens) (UniProt P10828); assay: qHTS assay for small molecule antagonists of thyroid hormone receptor beta signaling (AID 588547; active = well fitted inhibition curve with a large enough effect in the signal ratio, with a control signal flat, not every such curve was filed as active; the % refers to the signal ratio); settings: TR-UAS-bla HEK293, beta-lactamase ratio, antagonist mode, 18 h
In short: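 TR-UAS-bla GripTite HEK293 cells in 2% charcoal/dextran FBS medium; compounds 0.59 nM to 92 uM with T3 at 0.4nM final, 18 h at 37 C. Beta-lactamase read by CCF4 fluorescence (460/530 nm); Hill fits gave IC50 and efficacy.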

[19] = S16 Schwann cell viability assay (CellTiter-Glo assay) (AID 624031; active = well fitted curve in the direction sought with a large enough effect; an effect the other way counts as inactive or inconclusive;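 also: native untransfected S16 rat Schwann cells; cellular ATP luminescence as a viability measure; series mostly up to about 58 µM; plate controls were DMSO-treated cells for no effect and cell-free wells for full effect; nearly all actives have a fitted effect of over 70% in size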)
In short: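 Following overnight culture in 10% FBS DMEM, parental S16 rat Schwann cells are dosed for 24 h at 37 °C. Viability is read as CellTiter-Glo luminescence and expressed as % activity relative to DMSO (0%) and no-cell wells.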

[20] = S16 Schwann cell PMP22 intronic element firefly luciferase assay (AID 624032; active = well fitted curve in the direction sought with a large enough effect; an effect the other way counts as inactive or inconclusive;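 also: series mostly up to about 58 µM; plate controls were DMSO for no effect and PTC124 positive control mean for full effect; nearly all actives have a fitted effect of over 30% in size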)
In short: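 Rat S16 Schwann cells stably carrying firefly luciferase driven by a PMP22 intronic element, in 10% FBS, treated 24 h at 37 C. ONE-Glo luminescence normalized to PTC124 control and DMSO (0%); curves classed by r2, magnitude and activity.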

Vitamin D3 receptor (Homo sapiens), sequence (P11473 whole entry, looked up): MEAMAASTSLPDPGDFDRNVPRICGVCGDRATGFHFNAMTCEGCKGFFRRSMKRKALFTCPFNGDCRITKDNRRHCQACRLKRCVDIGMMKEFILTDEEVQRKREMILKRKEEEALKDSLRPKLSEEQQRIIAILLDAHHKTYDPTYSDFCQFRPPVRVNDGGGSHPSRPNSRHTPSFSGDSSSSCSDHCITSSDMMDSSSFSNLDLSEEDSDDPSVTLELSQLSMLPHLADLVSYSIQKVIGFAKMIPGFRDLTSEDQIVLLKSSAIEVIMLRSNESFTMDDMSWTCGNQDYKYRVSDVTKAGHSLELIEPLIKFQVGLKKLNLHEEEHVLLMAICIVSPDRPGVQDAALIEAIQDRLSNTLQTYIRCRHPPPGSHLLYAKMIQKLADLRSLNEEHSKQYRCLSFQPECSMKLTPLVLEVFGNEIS
Voltage-gated inwardly rectifying potassium channel KCNH2 (Homo sapiens), sequence (Q12809 whole entry, looked up): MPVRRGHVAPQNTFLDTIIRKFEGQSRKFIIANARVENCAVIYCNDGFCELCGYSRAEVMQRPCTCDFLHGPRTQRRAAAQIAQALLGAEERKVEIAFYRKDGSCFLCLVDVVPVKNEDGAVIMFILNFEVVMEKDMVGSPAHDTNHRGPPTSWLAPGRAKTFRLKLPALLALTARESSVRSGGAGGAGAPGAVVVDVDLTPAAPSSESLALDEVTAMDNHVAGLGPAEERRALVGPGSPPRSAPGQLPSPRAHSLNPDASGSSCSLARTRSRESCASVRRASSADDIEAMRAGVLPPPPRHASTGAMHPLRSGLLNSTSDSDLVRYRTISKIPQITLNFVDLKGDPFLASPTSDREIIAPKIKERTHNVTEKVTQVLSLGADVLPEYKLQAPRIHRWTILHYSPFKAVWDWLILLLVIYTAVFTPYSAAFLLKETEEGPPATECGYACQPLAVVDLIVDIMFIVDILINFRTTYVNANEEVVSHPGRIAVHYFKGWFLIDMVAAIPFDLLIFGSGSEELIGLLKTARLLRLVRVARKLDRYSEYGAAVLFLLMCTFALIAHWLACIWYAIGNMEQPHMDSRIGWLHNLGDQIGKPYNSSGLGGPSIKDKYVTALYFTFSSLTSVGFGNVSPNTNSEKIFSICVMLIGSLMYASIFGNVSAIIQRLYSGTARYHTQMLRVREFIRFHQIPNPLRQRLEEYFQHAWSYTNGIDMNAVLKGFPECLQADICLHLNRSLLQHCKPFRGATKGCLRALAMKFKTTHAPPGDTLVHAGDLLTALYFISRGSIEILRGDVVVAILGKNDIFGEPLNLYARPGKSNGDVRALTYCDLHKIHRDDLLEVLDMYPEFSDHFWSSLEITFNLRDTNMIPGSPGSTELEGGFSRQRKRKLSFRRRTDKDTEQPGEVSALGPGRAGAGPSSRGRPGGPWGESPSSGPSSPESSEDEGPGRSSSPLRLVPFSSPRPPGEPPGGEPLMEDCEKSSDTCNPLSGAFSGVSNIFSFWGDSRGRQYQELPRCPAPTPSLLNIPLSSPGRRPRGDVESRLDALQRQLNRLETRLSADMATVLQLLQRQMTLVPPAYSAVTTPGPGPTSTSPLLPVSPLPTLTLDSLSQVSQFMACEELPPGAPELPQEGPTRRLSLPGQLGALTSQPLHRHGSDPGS
Peroxisome proliferator-activated receptor delta (Homo sapiens), sequence (Q03181 whole entry, looked up): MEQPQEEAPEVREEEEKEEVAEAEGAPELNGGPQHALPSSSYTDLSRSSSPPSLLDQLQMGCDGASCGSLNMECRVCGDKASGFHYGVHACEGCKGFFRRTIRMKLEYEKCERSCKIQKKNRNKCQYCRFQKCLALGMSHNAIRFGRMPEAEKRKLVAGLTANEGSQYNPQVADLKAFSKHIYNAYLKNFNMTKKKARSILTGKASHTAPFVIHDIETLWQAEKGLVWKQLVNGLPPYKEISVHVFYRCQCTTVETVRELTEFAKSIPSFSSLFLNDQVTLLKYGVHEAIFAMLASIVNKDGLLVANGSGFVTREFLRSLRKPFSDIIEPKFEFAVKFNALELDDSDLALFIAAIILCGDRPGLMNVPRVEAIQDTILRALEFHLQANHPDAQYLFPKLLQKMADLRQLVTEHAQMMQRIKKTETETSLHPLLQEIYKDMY
Luciferin 4-monooxygenase (Photinus pyralis), sequence (P08659 whole entry, looked up): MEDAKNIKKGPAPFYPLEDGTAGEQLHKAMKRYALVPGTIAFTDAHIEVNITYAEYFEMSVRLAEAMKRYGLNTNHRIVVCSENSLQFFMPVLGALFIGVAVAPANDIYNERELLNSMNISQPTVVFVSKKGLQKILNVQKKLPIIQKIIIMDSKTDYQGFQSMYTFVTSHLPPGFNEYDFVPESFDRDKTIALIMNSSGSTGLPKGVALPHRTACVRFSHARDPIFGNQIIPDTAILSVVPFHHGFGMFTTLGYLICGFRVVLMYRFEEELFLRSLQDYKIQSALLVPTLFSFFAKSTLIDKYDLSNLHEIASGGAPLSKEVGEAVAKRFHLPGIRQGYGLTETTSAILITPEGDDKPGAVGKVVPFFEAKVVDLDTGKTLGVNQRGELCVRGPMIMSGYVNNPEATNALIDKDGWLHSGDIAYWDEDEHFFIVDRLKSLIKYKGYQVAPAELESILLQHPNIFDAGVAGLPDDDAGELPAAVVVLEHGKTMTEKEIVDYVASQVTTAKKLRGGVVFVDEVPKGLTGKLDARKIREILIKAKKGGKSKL
Glucocorticoid receptor (Homo sapiens), sequence (P04150 whole entry, looked up): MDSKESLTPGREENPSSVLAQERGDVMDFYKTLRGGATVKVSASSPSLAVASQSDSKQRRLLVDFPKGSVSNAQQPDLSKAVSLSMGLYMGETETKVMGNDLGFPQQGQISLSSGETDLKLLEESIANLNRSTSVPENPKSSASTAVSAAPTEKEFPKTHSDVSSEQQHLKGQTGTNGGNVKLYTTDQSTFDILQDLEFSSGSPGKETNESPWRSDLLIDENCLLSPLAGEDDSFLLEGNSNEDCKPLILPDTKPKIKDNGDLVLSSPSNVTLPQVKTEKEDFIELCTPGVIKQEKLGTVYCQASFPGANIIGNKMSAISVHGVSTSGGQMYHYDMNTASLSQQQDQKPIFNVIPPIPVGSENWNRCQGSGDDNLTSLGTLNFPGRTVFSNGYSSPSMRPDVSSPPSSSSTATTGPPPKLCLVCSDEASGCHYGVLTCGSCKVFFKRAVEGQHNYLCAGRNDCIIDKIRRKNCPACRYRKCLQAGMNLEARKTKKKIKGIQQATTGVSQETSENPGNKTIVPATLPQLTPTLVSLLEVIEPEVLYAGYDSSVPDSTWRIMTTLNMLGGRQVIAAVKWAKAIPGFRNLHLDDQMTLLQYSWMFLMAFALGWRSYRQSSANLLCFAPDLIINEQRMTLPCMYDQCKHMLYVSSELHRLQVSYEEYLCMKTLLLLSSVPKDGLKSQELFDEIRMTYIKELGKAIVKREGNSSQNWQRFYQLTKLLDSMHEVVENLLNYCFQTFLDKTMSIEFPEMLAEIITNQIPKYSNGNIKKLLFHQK
Bile acid receptor (Homo sapiens), sequence (Q96RI1 whole entry, looked up): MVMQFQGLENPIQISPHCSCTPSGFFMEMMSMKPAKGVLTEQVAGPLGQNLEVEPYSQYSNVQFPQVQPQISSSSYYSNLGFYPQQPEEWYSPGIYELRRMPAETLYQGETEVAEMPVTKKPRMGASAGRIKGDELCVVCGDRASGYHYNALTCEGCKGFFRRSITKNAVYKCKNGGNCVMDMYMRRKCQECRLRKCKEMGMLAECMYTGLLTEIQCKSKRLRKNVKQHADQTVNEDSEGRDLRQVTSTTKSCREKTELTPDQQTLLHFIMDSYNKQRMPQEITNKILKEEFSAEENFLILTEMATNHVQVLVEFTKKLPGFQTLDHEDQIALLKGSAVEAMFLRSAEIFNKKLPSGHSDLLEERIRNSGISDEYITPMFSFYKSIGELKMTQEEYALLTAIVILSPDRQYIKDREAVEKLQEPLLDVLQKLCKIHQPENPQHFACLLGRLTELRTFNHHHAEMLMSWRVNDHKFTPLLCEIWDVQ
Retinoic acid receptor RXR-alpha (Homo sapiens), sequence (P19793 whole entry, looked up): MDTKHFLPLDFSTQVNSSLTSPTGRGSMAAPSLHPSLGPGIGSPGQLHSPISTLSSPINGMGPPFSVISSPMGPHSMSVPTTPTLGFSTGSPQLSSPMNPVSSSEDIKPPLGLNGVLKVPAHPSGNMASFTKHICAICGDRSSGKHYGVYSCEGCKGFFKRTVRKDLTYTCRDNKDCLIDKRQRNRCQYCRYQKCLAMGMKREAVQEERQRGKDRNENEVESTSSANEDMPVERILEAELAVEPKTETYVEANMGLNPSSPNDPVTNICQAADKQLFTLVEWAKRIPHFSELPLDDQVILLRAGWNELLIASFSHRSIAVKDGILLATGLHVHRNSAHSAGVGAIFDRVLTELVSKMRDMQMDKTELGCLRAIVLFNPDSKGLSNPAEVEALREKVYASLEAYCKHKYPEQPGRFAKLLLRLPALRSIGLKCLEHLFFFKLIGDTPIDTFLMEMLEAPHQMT
Thyroid hormone receptor beta (Homo sapiens), sequence (P10828 whole entry, looked up): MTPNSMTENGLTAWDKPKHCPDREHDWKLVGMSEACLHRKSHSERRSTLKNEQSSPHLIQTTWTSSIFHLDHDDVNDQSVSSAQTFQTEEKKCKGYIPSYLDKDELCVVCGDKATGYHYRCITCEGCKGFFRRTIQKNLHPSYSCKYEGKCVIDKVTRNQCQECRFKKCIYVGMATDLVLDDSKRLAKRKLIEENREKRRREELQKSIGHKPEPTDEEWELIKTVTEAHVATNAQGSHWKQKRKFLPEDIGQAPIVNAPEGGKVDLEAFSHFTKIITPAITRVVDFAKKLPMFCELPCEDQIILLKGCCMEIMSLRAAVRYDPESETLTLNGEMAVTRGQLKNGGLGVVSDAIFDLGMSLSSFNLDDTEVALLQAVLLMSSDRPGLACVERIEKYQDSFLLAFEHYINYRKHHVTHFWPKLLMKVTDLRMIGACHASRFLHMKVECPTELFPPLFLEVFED

CCOP(=O)(NC(C)C)Oc1ccc(SC)c(C)c1 (stereo not drawn)
inactive: outcome [1] | activation [2] 5.65% and 4.82% | activation [3] 3.01% and -4.29% | outcome [4] | Potency [6] | outcome [7] | Potency [9] | Potency [11] | max response [13] -12.2% and -3.23% | Potency [14] | Potency [15]
inactive and 44.7 µM (active): Potency [8]
1.81% and -9.53%: max response [12]
8.26%: max response [10]
97.8%: max response [5]

O=C(O)COc1nc(Cl)c(Cl)cc1Cl
110%: max response [5]
inactive: outcome [1] | activation [2] -0.709% | activation [3] -16% | Potency [16] | Potency [6] | Potency [9] | outcome [17] | max response [13] 6.2% | activity change % (negative = inhibition) [18] 3.94% | Potency [15]
0.628%: max response [12]

C1CCC(NC2CCCCC2)CC1
inactive: activation [3] 3.43% and -1% and -4.74% | Potency [16] | outcome [4] | Potency [6] | outcome [7] | Potency [8] | Potency [9] | Potency [11] | outcome [17] | max response [13] 9.08% and 2.51% and 3.48% | activity change % (negative = inhibition) [18] -2.7% and -4.6% and 5.65% | Potency [14] | Potency [15] | Potency [19] | Potency [20]
-15% and -1.01% and -0.218%: max response [10]
-3.33% and -12% and -7.77%: max response [12]
10% and 0.455%: max response [5]

Nc1ccc(N=Nc2ccccc2)cc1
active: Potency [15] 5.26 µM
-10.7%: max response [10]
inactive: outcome [1] | activation [2] -11.4% | activation [3] -2.94% | Potency [16] | outcome [4] | Potency [6] | outcome [7] | Potency [8] | Potency [9] | Potency [11] | outcome [17] | activity change % (negative = inhibition) [18] -2.63%
4.67%: max response [5]

Nc1ccc([N+](=O)[O-])cc1
inactive: outcome [1] | activation [2] -1.05% | activation [3] 0.519% | outcome [7] | Potency [9] | Potency [11] | outcome [17] | max response [13] -12.6% | activity change % (negative = inhibition) [18] -27.9% | Potency [14] | Potency [15]
1.67%: max response [12]
6.91%: max response [10]

Nc1cccc2c(N)cccc12
0.56%: max response [5]
inactive: activation [2] -1.29% and -1.59% | activation [3] -1.46% | outcome [4] | Potency [6]
